Assay results reported in PubChem BioAssay AID493005 (National Center for Advancing Translational Sciences (NCATS), 2010).
Fewer than 10 of roughly 340,000 compounds were called active. The call rests on the fitted dose curve; in most records, active means well fitted inhibition curve with a large enough effect in the main read-out, with a control signal flat (not every such curve was filed as active); inconclusive means small, poorly fitted or top-dose-only effect, or effect the other way, or a change in a side signal; inactive means no such curve, though single readings can be large or run the other way. A selection follows.

biological target: Tumor susceptibility gene 101 protein (Homo sapiens) (UniProt Q99816); experiment: qHTS Assay for Iinhibitors of HIV-1 Budding by Blocking the Interaction of PTAP/TSG101; details: Fluorescence polarization, FITC-PTAP peptide / Tsg101 binding; series mostly up to 115 µM; activity change, negative = inhibition: at the top concentration; further: % of control where 0% means no effect
Sequence (Q99816 whole entry, looked up): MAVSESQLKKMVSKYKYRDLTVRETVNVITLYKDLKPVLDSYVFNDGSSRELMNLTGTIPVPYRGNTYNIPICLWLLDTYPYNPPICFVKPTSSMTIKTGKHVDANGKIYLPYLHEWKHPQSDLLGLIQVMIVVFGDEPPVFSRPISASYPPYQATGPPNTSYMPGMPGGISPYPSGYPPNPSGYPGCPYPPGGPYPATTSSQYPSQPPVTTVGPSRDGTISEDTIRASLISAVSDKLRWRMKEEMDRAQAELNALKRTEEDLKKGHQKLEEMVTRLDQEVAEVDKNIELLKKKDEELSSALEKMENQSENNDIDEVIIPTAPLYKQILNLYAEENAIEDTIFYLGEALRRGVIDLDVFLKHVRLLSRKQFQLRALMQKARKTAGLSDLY
Description: NIH Molecular Libraries Probe Production Network [MLPCN] NIH Chemical Genomics Center [NCGC] MLPCN Grant: 1 R03 MH087464-01A1 PI Name: Dr. Eric Freed, NCI NCGC Assay Overview: Stages of the HIV-1 replication cycle, specifically virus assembly and release, provide underexploited targets for the development of novel antiviral inhibitors. The late stages of HIV-1 replication are mediated by the Gag precursor protein, Pr55Gag. Expression of Pr55Gag is both necessary and sufficient for the production of virus-like particles from Gag-expressing cells. The Gag protein hijacks key host proteins involved in endocytic machinery of the host cell to promote endosomal processing and viral budding. The budding process requires a direct interaction between a […] (PTAP) motif in the p6 domain of Gag and the cellular endosomal sorting protein known as Tsg101. In this way, the Gag PTAP motif promotes the host cells to recruit viral particles to the plasma membrane where the new viral particles are released, effectively turning the host cells into viral factories. A fluorescence anisotropy assay has been developed to quantitatively measure the PTAP-Tsg101 interaction which can be used to screen for inhibitors of this interaction.
NCGC Assay Protocol Summary: Two uL of the Tsg101 binding domain in buffer (10 mM HEPES pH 7.5; 0.15 M NaCl, 0.01% Tween 20; 3 mM EDTA;0.1 mM TCEP) was dispensed into Greiner black MB 1536-well plates (final concentration 10 uM). Then, 23 nL of compounds or DMSO were delivered to each well using a pin tool. Finally, 2 uL of a FITC-labeled peptide containing the PTAP motif (1) in the same buffer was dispensed (50 nM final concentration) and the binding was allowed to proceed for 20 min. at r.t. Fluorescent polarization was determined using FITC excitation and polarized emission filters on a Perkin Elmer Viewlux. Keywords: Tsg101, PTAP, Gag, HIV, fluorescent polarization, MLSMR, MLPCN, NIH Roadmap, qHTS, NCGC

Row | Compound | activity change, negative = inhibition
1 | Cc1nc2ccc(N)nc2nc1C | -0.53% (inactive)
2 | C/C(=N\NC(=O)OC(C)(C)C)c1ccc[nH]1 | -1.18% (inactive)
3 | O=C(CCN1C(=O)[C@H]2CC=CC[C@H]2C1=O)NCc1nc(-c2ccccc2)no1 | -6.22% (inactive)
4 | CCc1nnc(NC(=O)CSc2nnc(COc3ccc(C#N)cc3)n2-c2ccccc2)s1 | -10.6% (inactive)
5 | CCN(CCn1cccn1)Cc1cn[nH]c1-c1ccc(OC)cc1F | 0.565% (inactive)
6 | CC1CN(Cc2nc3c(c(=O)n(C)c(=O)n3C)n2Cc2cccc(Cl)c2)CC(C)O1 (stereo not given) | -3.91% (inactive)
7 | O=C(c1ccc(C(F)(F)F)cc1)C1CCCN(C(=O)c2csnn2)C1 (stereo not given) | -0.106% (inactive)
8 | CN1CCC(N(C)C(=O)c2ccc(Cl)c(S(=O)(=O)Nc3ccc(Cl)cc3)c2)CC1 | -3.3% (inactive)
9 | O=C(C[C@H]1C/C=C\C[C@@H](NC(=O)OCC2c3ccccc3-c3ccccc32)C(=O)O[C@@H](c2ccccc2)CNC1=O)N[C@H](CO)Cc1ccccc1 | -5.62% (inactive)
10 | COc1cc(/C=C/c2ccc(/C=C/c3cc(OC)c(OC)c(OC)c3)cc2)cc(OC)c1OC | -1.32% (inactive)
11 | CCOC(=O)c1ccc2[nH]c3c(c2c1)CCCC3NC=O (stereo not given) | -3.47% (inactive)
12 | CCN1CCN(C(=O)Cn2nc(C)n3c(cc4c(OC)cccc43)c2=O)CC1 | -6.31% (inactive)
13 | O=C(NCc1nnc(SCC(=O)N2CCC(Cc3ccccc3)CC2)o1)c1ccco1 | -0.997% (inactive)
14 | CCN(CC)S(=O)(=O)c1ccc2[nH]c(=O)cc(C(=O)N(C)C3CCS(=O)(=O)C3)c2c1 (stereo not given) | -4.05% (inactive)
15 | O=C(C1CCCO1)N(c1ccc(F)cc1)C1C=CS(=O)(=O)C1 (stereo not given) | 0.363% (inactive)
16 | O=C(NCc1ccccc1)c1cccc(NC(=O)C2CCCCC2)c1 | -6.8% (inactive)
17 | c1ccc(-c2nccc(-c3ccc(-n4cnc5ccccc54)cc3)n2)nc1 | -1.99% (inactive)
18 | CCC(C)Sc1nc(C)nc2c1c(=O)n(C)c(=O)n2C (stereo not given) | 0.253% (inactive)
19 | CCN(CC)C(=O)CSc1nc2ccccc2n1CC(=O)N1CCN(c2ccccc2OC)CC1 | 0.875% (inactive)
20 | CCOc1ccccc1NC(=S)C(=C([O-])c1ccc2c(c1)OCCO2)[n+]1ccc(CC)cc1 | 3.72% (inactive)
21 | O=C(CSc1nnc(-c2cccs2)n1Cc1ccco1)c1ccc2c(c1)OCO2 | -3.06% (inactive)
22 | COC(=O)c1ccc(NC(=O)CSc2nncc3ccc(OC)c(OC)c23)cc1 | -2.76% (inactive)

Row | Compound | activity change, negative = inhibition
23 | Cc1noc(C)c1C(=O)NCCc1ccc(S(N)(=O)=O)cc1 | -0.805% (inactive)
24 | O=C(CN1CCN(c2ccc(O)cc2)CC1)Nc1ccc(-c2ccccc2)cc1 | -0.657% (inactive)
25 | CCN(C(=O)COC(=O)c1c(C)nn(-c2ccccc2)c1Cl)c1c(N)n(Cc2ccccc2)c(=O)[nH]c1=O | -1.46% (inactive)
26 | COc1cccc(-c2nn(-c3ccccc3)cc2/C=C(\C#N)C(=O)NCCCn2ccnc2)c1 | -4.69% (inactive)
27 | Nc1c(-c2cccc(Cl)c2)cnn1-c1cccc([N+](=O)[O-])c1 | -1.6% (inactive)
28 | COc1ccc(CN2C(=O)CC(Cc3ccc(C)cc3)C2=O)cc1OC (stereo not given) | 0.513% (inactive)
29 | C/C(=N\N=C(N)N)c1ccc(Cl)cc1 | -1.16% (inactive)
30 | CC(C)Oc1ccc(C2NC(=O)NC2=O)cc1 (stereo not given) | -6.43% (inactive)
31 | COC(=O)C1(S(=O)(=O)C2(C(=O)OC)CCCC2)CCCC1 | 0.594% (inactive)
32 | C=CCOC(=O)C1=C(C)N=C2SCCC(=O)N2C1/C=C/c1ccccc1OC (stereo not given) | -5.89% (inactive)
33 | Cc1ccc(N(C(=O)CC2NC(=O)NC2=O)C2(C(=O)NC3CCCC3)CCCCC2)cc1 (stereo not given) | -3.36% (inactive)
34 | O=S(=O)(NCCS(=O)(=O)N1CCN(c2ccccc2)CC1)c1ccc(F)cc1 | -5.23% (inactive)
35 | Fc1ccc(-n2c(Cc3ccccc3)nnc2SCc2nc(-c3ccc(Cl)cc3)no2)cc1 | -5.49% (inactive)
36 | N/C(=N\OC(=O)CCc1ccccc1)c1ccc(Cl)cc1 | -1.88% (inactive)
37 | O=C(CN1CCN(Cc2ccccc2)CC1)NC(c1ccccc1)c1ccccc1 | -0.0932% (inactive)
38 | O=C(O)c1[nH]c2ccccc2c1C(c1cccc(O)c1)c1c(C(=O)O)[nH]c2ccccc12 | -5.64% (inactive)
39 | COCCCNCC(=O)Nc1sc(C)c(C)c1C(=O)OC | 0% (inactive)
40 | CCn1c(SCC(=O)NC2=NCCS2)nnc1C(C)NC(=O)c1ccccc1F (stereo not given) | -2.35% (inactive)
41 | Cc1ncc([N+](=O)[O-])n1CCOC(=O)c1ccc(Br)cc1 | -6.42% (inactive)
42 | CC(C)(C)C(=O)Nc1cccc(-c2ccc[nH]2)n1 | -4.49% (inactive)
43 | O=C(C/C(=N\NC(=O)c1ccccc1Br)C(F)(F)F)c1cccs1 | -4.3% (inactive)
44 | COC(=O)[C@@]12CCCN1[C@H](c1ccc(-c3ccc(F)cc3)c(OC)c1)[C@H]1C(=O)N(C)C(=O)[C@H]12 | -0.523% (inactive)

Row | Compound | activity change, negative = inhibition
45 | C=C1c2c(Cl)ccc(O)c2C(O)=C2C(=O)[C@]3(O)C(O)=C(C(N)=O)C(=O)[C@@H](N(C)C)[C@@H]3[C@@H](O)C12 (stereo not given in full) | -1.33% (inactive)
46 | Cc1ccc(C)c(OCCC(=O)OCC(=O)NC(=O)NCc2ccccc2)c1 | -1.56% (inactive)
47 | COc1ccc(NC(=O)CSc2ccc(-c3ccco3)nn2)c(OC)c1 | -8.49% (inactive)
48 | COC(=O)[C@]1(C)CCC[C@@]2(C)C3CC[C@]4(OC(C)=O)C[C@@]3(CCC21)CC4=NO (stereo not given in full) | -6.61% (inactive)
49 | COc1ccc(C(=O)CCc2ccccc2O)c(OC)c1 | 0.644% (inactive)
50 | Cc1ccc(CNC(=O)CCC(=O)N2CC(C)Sc3ccccc32)cc1 (stereo not given) | -0.171% (inactive)
51 | Cc1cc(C)cc(NC(=O)N2CCC(NC(=O)c3ccc(F)cc3)CC2)c1 | -0.34% (inactive)
52 | Cc1ccc(CCCOC(=O)C[N+]2(C)CCCCC2)cc1 | -0.238% (inactive)
53 | Cc1noc(C)c1S(=O)(=O)N1CCCC(C(=O)Nc2nccs2)C1 (stereo not given) | -2.7% (inactive)
54 | CCCCNC1(C#N)CCN(Cc2ccccc2)CC1 | -0.662% (inactive)
55 | O=C(NNC(=S)NCCCN1CCOCC1)c1ccncc1 | -0.889% (inactive)
56 | CCOc1cc(CN2CCCC(CO)(Cc3ccc(F)cc3F)C2)ccc1OC (stereo not given) | -0.505% (inactive)
57 | Cc1ccc2c(C)c(C(=O)N(C)CCC3CCCCO3)oc2c1C (stereo not given) | -7.71% (inactive)
58 | CN(C)C(=O)c1ccc2c(c1)C1C3CCC(C3)C1C(c1ccccc1)N2 (stereo not given) | -5.45% (inactive)
59 | O=C(CCC1CCCC1)N=C1SC2CS(=O)(=O)CC2N1Cc1ccccc1 (stereo not given) | -1.15% (inactive)
60 | Cc1ccc(CN(N=Nc2nonc2N)c2nonc2N)c(C)c1 | -0.109% (inactive)
61 | Cc1ccc(C(=O)O)cc1N1C(=O)CCCC1=O | -3.92% (inactive)
62 | Cc1ccc(CN2CCN(c3ccccc3Cl)CC2)o1 | -5.99% (inactive)
63 | CCCC(=O)Nc1nnc(CC(=O)OCC)s1 | 0.641% (inactive)
64 | COc1ccc(CCNCc2c(-c3ccccc3)n(C)c3ccccc23)cc1 | -3.78% (inactive)
65 | COc1ccc(F)cc1S(=O)(=O)N1CCCCC1 | -9.49% (inactive)
